From PubChem BioAssay
HT1080 IDH1KD tx = kills HT-1080 cells with IDH1 knockdown | actives 2% (n = 360,000) | HT-1080 IDH1 knockdown viability, ATP luminescence, 48 h | Potency, µM (doses to about 46.1 µM), inactives show at the top dose activity, negative = toxicity, usual class: cytotoxic | AID 686971;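 also: potency is read from the fitted curve at half-maximal effect; 0% = DMSO wells and -100% = cell-free medium wells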
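Cytotoxicity counter-line: IDH1KD HT-1080, 48 h, CellTiter-Glo. Curves classed by r2, magnitude and activity.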
KB-V1 cytotox = KB-V1 MDR subline cytotoxicity; actives 3.4% (n = 400,000); Potency, µM (highest dose often 46.1 µM), hits mostly cytotoxic; AID 1347076; KB-V1 MDR cells viability, CellTiter-Glo, 72 h; also: potency is read from the fitted curve at half-maximal effect; nearly all actives have a fitted effect of over 60% in size
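Compound-treated KB-V1 multidrug-resistant cells, 72 h, 37 degrees C; viability by CellTiter-Glo. Fitted qHTS curves give the values.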
IL1B secr inh = inflammasome signaling inhibition, IL-1 beta readout | THP-1 LPS/ATP IL-1B secretion, AlphaLISA, 16 h; stronger effect = lower value | activity change, % at 57.5 µM | actives 4.7% (n = 360,000) | AID 743279; in the data active = activity change below about -50%; inconclusive = mostly about -30% to -49%
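Secreted IL-1B measured by AlphaLISA bead assay after 16 h compound exposure of THP-1 cells; compounds (final up to 57.5 uM) added 1 h before LPS (250 ng/mL) and ATP (1.25 mM) stimulation; lower signal means less secretion.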
KB-3-1 tox = kills parental KB-3-1 adenocarcinoma cells; Potency, µM (titrated, usually from 46.1 µM), actives largely listed as cytotoxic; AID 1347075; actives 1.4% (n = 400,000); KB-3-1 viability, CellTiter-Glo ATP luminescence, 72 h; also: potency is read from the fitted curve at half-maximal effect; nearly all actives have a fitted effect of over 60% in size
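Cytotoxicity measured as CellTiter-Glo luminescence after 72 h at 37 C. Compound titrations were pinned onto drug-naive KB-3-1 parental adenocarcinoma cells grown in DMEM with 10% FBS, and normalized data fitted to concentration-response curves.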
HT1080-NT tox = kills 2HG-producing HT-1080-NT fibrosarcoma cells. HT-1080-NT fibrosarcoma viability, CellTiter-Glo ATP luminescence, 48 h. Potency, µM (titrated, usually from 46.1 µM), for the others: top-dose activity, negative = less viability, usual class: cytotoxic. actives 1.6% (n = 360,000). AID 686970;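 also: NT is the 2HG producing partner of a matched IDH1 knockdown line; potency is read from the fitted curve at half-maximal effect; 0% = DMSO-treated cells and -100% = media-only wells without cells; nearly all actives have a fitted effect of over 55% in size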
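Fibrosarcoma NT cells, 750 per well in 5% FBS RPMI, were exposed to compound for 48 hours. Viability: CellTiter-Glo luminescence.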
Active calls of the source: *; i = inactive; ? = inconclusive; . = no result given; ! = not active in a repeat; [ ] = remark or other dose. Hits are enriched below; roughly 8.8% of the tested compounds scored in any of these assays. Unless noted, calls follow the shape of the dose curve; as a rule, active = well fitted curve in the direction sought with a large enough effect; inconclusive = small, poorly fitted or top-dose-only effect, or another doubt; inactive = no such curve, though single readings can be large; an effect the other way counts as inactive or inconclusive. Unless noted, % is scaled to controls: 0 for no effect and ±100 for the full control effect.

SMILES	HT1080 IDH1KD tx	KB-V1 cytotox	IL1B secr inh	KB-3-1 tox	HT1080-NT tox
COCCCNC(=S)N1CCN(c2nc(-c3ccc(Cl)cc3)cs2)CC1	-15%	?	-5	i	-17%
O=Cc1cn(-c2ccccc2)nc1-c1ccccc1	-9%	i	-5	i	-9%
CCc1nn2c(-c3ccccc3OC)ccnc2c1-c1ccc(F)cc1	.	i	.	i	.
Cc1ccc(C)c(N2CCN(C(=O)CCNC(=O)Cn3ccc4ccccc4c3=O)CC2)c1	0%	6.5µM*	-1	i	7%
CCN1C(=O)[C@H]2[C@@H](c3ccc(-c4ccc(Cl)c(Cl)c4)cc3)N3CCCC[C@@]3(C(=O)OC)[C@H]2C1=O	29%	?	15	?	0%
CCn1c(CN2CCN(c3ccc(Cl)cc3)CC2)nc2ccccc21	-21%	?	-13	?	-8%
Cn1c2ccccc2c2cc(/C=N/NC(=O)c3cc(O)ccc3O)ccc21	?	i	-73*	i	-25%
Cc1cccc(NC(=O)c2cc([N+](=O)[O-])ccc2N2CCCCC2)n1	1%	i	12	i	-5%
NC(=O)c1cccc(-c2ccnc3c2CC(C(=O)NCc2ccccc2)O3)c1 (stereo unspecified)	?	i	100	3.7µM*	?
CN(C)c1ccc(C2C=C(c3ccc(Cl)cc3OC(F)F)Nc3ncnn32)cc1 (stereo unspecified)	?	12µM*	14	i	?
Cc1c2cnn(-c3ccccc3)c(=O)c2c(C)n1CCCC(=O)Nc1cccc(F)c1	.	i	.	i	.
COC(=O)Cn1c(=O)c2c(nc3n2CCCN3Cc2ccccc2)n(C)c1=O	7%	i	10	i	14%
O=C(Cn1ncc(Cl)c(Cl)c1=O)NC(=O)NC1CCCCC1	6.5µM*	?	-103*	?	?
Cc1ccc(S(=O)(=O)N2CCN(CC(=O)NC3CCCc4ccccc43)CC2)cc1C (stereo unspecified)	-15%	?	-54*!	?	-3%
COC(=O)C1CCN(C(=O)/C=C/c2ccc(OC)cc2)CC1	-16%	i	14	i	-17%
CCC(C)N(C(=O)c1csnn1)C(C(=O)NC1CCCC1)c1ccc(F)cc1 (stereo unspecified)	9%	?	17	i	14%
CC(C)c1ccccc1OCCCCCNCCO	11%[9.24 µM]	i	-54*	i	?
NS(=O)(=O)c1ccc(CCNC(=O)C2CC(=O)N(Cc3ccccc3Cl)C2)cc1 (stereo unspecified)	2%	i	0	i	-1%[9.24 µM]
CN(C)c1ccc(CN(C(=O)COc2ccccc2)C2CCS(=O)(=O)C2)cc1 (stereo unspecified)	-20%	i	-17	i	-11%
CC1(C(=O)Nc2cccc3cccnc23)CCN1Cc1ccc(-c2ccccc2)o1 (stereo unspecified)	-11%	i	33	i	-1%
CC1Cc2ccccc2N1CC(=O)NCc1ccccc1Cl (stereo unspecified)	5%	i	1	i	-7%
CC(=O)Nc1ccc(-c2csc(Nc3cc(C)ccn3)n2)cc1	?	?	-104*	?	?
Cc1[nH]c2ccccc2c1SCCNC(=O)c1ccc(Br)o1	-10%	i	-82*	i	-12%
CCN(CC(=O)NCc1ccc(Cl)cc1)C(=O)c1cc2ccccc2o1	-14%	?	-3	i	-18%
CCOC(=O)c1sc(NC(=O)C(C)Sc2nnc(N)s2)nc1C (stereo unspecified)	2%	i	-6	i	0%
SMILES	HT1080 IDH1KD tx	KB-V1 cytotox	IL1B secr inh	KB-3-1 tox	HT1080-NT tox
CCC(c1nnnn1CCOC)N1CCN(c2cccc(C(F)(F)F)c2)CC1 (stereo unspecified)	-13%[9.24 µM]	?	8	i	-2%
O=C(c1ccc(C(=O)N2CCCc3ccccc32)s1)N1CCCc2ccccc21	1%	i	-52*	?	23%
COc1ccc(Oc2ccc3c(C(F)(F)F)cc(C(F)(F)F)nc3n2)cc1	3%	16µM*	-3	i	-20%
NC(=O)C1CCN(c2ncnc(-c3ccc4c(c3)OCCCO4)n2)CC1	.	i	.	i	.
COc1ccc(C(=O)Nc2ccccn2)cc1	9%	i	0	i	17%
O=C(COc1nsnc1N1CCOCC1)N/N=C/c1ccccc1O	15µM*	?	48	i	?
CC(=O)Nc1ccc(-c2csc(-c3cccnc3)n2)cc1	-27%	i	-55*	i	-22%
COc1ccc(COC(=O)Oc2ccc(CNC(C)=O)cc2OC)c([N+](=O)[O-])c1	0%	i	21	i	9%
O=c1c2ccccc2sc2nc(C3CCCCC3)n(Cc3ccco3)c(=O)c12	-26%	i	-1	i	14%
Cc1cc(C)c(NC(=O)CSc2nc(=O)n(Cc3ccncc3)c3c2CCC3)c(C)c1	.	i	.	i	.
COc1ccc(-c2nn(C)c(=O)c3ccccc23)cc1NC(=O)Cn1nc(C)c2ccccc2c1=O	?	21µM*	-9	i	?
C[C@H](NC(=O)c1nc[nH]c1C(=O)N[C@@H](C)c1ccccc1)C(=O)OC(C)(C)C	3%	i	0	i	8%
Cc1ccc2nc(-c3cccnc3)c(Nc3ccccc3C)n2c1	1%	?	-52*	i	1%
CCOc1ccc(N2C(=O)Nc3ccccc3C2(O)C(=O)N2CCN(c3ccccn3)CC2)cc1 (stereo unspecified)	-5%	i	-9	i	0%
Cc1ccc(NS(=O)(=O)c2ccc(C)c(NC(=O)COc3ccccc3)c2)c(C)c1	6%	21µM*	-4	i	3%
Cn1c(=O)n(Cc2ccccc2)c(=O)c2c1nc1n2CCCN1CCc1ccccc1	-27%	2.3µM*	19	i	-13%
CN(CCOc1ccccc1)C(=S)Nc1ccc(OC(F)F)cc1	-19%	i	-58*	i	-1%
O=C(CN1CCCCC1)NC(=O)NC1CCCC1	26%	i	19	i	8%
CCCCN1CCNC[C@H]1Cc1ccc(O)cc1	-6%	i	-1	i	-17%
COc1ccc(C#Cc2cccc(-c3nc(C(=O)NCc4ccc(Oc5ccccc5)cc4)cc4c3[C@@H](CCO)N(S(=O)C(C)(C)C)C4)c2)cc1OC (stereo partly specified)	?	i	-11	i	21µM*
Cc1ccc(/C=N/NC(=O)c2ccc(NC(=O)c3ccccc3Cl)cc2)o1	-1%	i	-71*	?	0%
CC/C(=N\Nc1ccc([N+](=O)[O-])cc1)c1ccccc1	-28%	i	-51*	i	-24%
CC(Oc1ccc(Br)cc1)C(=O)NCC(c1cccs1)N1CCOCC1 (stereo unspecified)	-12%	?	7	i	-12%
